KDM5B inhibitor: Primary screen for KDM5B Histone Demethylases FDH-coupled qHTS | Lysine-specific demethylase 5B (Homo sapiens), Q9UGL1 | KDM5B demethylase, FDH-coupled NADH fluorescence (FDH is formaldehyde dehydrogenase) | AID 1347165, 2019 | 220,000 compounds, 2.6% hits | Potency, µM (highest dose often 57.7 µM), usual class: inhibitors; active means well fitted inhibition curve with a large enough effect; further: 0% is about no effect; nearly all actives have a fitted effect of over 70% in size
Target sequence (Q9UGL1 whole entry, looked up): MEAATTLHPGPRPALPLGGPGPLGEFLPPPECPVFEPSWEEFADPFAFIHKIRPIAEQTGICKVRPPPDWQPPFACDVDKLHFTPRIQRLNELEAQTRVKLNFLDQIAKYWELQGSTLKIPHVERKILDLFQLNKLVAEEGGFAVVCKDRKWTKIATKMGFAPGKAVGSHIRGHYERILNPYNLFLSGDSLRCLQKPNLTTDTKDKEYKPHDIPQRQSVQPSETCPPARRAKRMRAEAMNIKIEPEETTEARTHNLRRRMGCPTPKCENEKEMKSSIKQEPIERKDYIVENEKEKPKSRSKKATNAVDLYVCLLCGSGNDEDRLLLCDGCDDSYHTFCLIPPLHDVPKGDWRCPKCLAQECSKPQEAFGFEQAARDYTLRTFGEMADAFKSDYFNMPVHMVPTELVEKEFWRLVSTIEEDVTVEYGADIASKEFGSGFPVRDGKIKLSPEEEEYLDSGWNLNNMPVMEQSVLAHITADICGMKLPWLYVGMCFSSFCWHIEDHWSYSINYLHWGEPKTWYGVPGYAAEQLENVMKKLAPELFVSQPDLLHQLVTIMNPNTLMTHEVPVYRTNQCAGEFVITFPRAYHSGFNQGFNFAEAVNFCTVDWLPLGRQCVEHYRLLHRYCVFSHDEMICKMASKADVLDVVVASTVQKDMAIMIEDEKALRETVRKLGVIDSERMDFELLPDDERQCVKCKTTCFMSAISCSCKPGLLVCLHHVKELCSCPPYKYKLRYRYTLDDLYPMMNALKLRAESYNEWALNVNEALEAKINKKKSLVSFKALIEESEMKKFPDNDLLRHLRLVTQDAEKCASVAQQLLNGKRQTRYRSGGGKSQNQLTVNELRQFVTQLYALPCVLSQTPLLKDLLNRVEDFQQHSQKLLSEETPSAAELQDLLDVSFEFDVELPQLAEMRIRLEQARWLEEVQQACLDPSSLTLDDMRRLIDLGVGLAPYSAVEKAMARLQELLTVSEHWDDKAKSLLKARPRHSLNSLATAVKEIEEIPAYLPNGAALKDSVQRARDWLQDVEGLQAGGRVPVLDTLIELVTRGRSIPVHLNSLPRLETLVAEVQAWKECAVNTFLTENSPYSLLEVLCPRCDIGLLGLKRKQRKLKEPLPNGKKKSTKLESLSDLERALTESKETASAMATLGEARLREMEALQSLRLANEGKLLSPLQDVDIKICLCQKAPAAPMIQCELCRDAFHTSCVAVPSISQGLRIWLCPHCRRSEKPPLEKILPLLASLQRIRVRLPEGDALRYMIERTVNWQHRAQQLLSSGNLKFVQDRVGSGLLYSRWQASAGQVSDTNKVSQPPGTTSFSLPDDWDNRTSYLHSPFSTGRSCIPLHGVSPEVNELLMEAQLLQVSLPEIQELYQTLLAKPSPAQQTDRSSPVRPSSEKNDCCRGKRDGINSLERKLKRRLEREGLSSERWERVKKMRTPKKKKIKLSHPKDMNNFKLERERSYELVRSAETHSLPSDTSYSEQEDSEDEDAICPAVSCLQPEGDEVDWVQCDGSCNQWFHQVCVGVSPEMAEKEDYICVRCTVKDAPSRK
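Measured: NADH fluorescence change, 30 min, RT. System: KDM5BΔAP 200 nM final, H3K4me3 peptide, α-KG, Fe(II), ascorbate, NAD⁺ plus FDH, pH 7.5 HEPES. Compounds: titrated, 10 min pre-incubation with enzyme.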
* = called active by the depositor. The full list was thinned out, with hits kept by preference. Potency means the concentration at half of the fitted maximal effect.

Results for O=C(Nc1cccnc1)[C@@H]1C[C@@H](c2ccc(F)cc2)N(CCOc2ccccc2)C1 ?
KDM5B inhibitor: inactive

What do the screens show for `CCCc1noc(-c2cccn3c(CNC(=O)c4ccc(C)cc4)nnc23)n1`?
KDM5B inhibitor: 25µM*

What do the screens show for `CN(Cc1ccco1)C(=O)c1ccc2ncsc2c1`?
KDM5B inhibitor: inactive

Results for CCCOc1cc(OCCC)c2c(=O)cc(-c3ccccc3)oc2c1 ?
KDM5B inhibitor: inactive

What do the screens show for `Cc1ccc(NC(=O)CSC2CCCC2)c(Br)c1`?
KDM5B inhibitor: inactive

What do the screens show for `O=C(NCC(=O)N1CCCC1)C(=O)Nc1ccc2cc[nH]c2c1`?
KDM5B inhibitor: inactive

What do the screens show for `Cc1cc(Cl)ccc1Nc1nc(NCc2ccc3c(c2)OCO3)nc2nccnc12`?
KDM5B inhibitor: inactive

Results for Cc1ccc(C2Cn3nnc(-c4noc(-c5cc(Cl)ccc5F)n4)c3CO2)cc1 (stereo not given) ?
KDM5B inhibitor: inactive

Results for O=C(N[C@H]1CCN2C(=O)c3cc(Br)ccc3NC(=O)[C@@H]2C1)C1CCNCC1 ?
KDM5B inhibitor: inactive

Results for Cc1ccc(C2=NC3(CCN(C(=O)c4ccc(F)c(Cl)c4)CC3)ON2)cc1 ?
KDM5B inhibitor: inactive

How did O=C1CC2(CCN(CC3CC3)CC2)Oc2ccccc21 do in these assays?
KDM5B inhibitor: 32µM*

How did Cc1nn2c(c1-c1cccnc1N1CCOCC1)N(CC1CC1)CCC2 do in these assays?
KDM5B inhibitor: 35µM*

How did Cc1cc2cc(-c3c(C)noc3C)nc(-c3ccc([S+](C)(=O)[O-])cc3)c2o1 do in these assays?
KDM5B inhibitor: 35µM*

Results for c1ccc(CN2CCNc3cc(Nc4ccc(N5CCOCC5)cc4)ncc3C2)cc1 ?
KDM5B inhibitor: inactive

What do the screens show for `COCCNC(=O)c1ccc(CC2CCN(C(=O)CCc3c(C)nn(C)c3C)CC2)cc1`?
KDM5B inhibitor: inactive

Results for O=C(c1cccc(OC(F)(F)F)c1)N1CCC(N2CC3CC(C2)[C@H]2CCCC(=O)N2C3)CC1 (stereo not given in full) ?
KDM5B inhibitor: inactive

Results for CCCCCn1nc(C(=O)N(C)Cc2ccccc2Cl)c2ccccc2c1=O ?
KDM5B inhibitor: inactive

How did CCn1c(=O)c2ccnn2c2ccc(C(=O)NCCc3cccnc3)cc21 do in these assays?
KDM5B inhibitor: 32µM*

Results for O=C(Nc1cc(F)ccc1Cl)c1cc2n(n1)CC(c1ccc(Br)cc1)OC2 (stereo not given) ?
KDM5B inhibitor: 25µM*

How did CCN(CC(=O)N1CCOCC1)S(=O)(=O)c1ccc(Cl)cc1 do in these assays?
KDM5B inhibitor: inactive

How did Cc1ccccc1CN1Cc2nc(-c3cncnc3)ccc2OCC1=O do in these assays?
KDM5B inhibitor: inactive

How did CCOCCCNC(=O)c1ccc(OCC)c(OCC)c1 do in these assays?
KDM5B inhibitor: inactive

How did COc1ccc(Nc2ncc(-c3ccccc3OC)c3c2OCC3)cc1 do in these assays?
KDM5B inhibitor: 35µM*

What do the screens show for `N#Cc1ccc(CN2CCC(c3ccnn3CCO)CC2)c(F)c1`?
KDM5B inhibitor: inactive

What do the screens show for `O=C(Cc1ccccc1)N1CCC2(CC1)CN(c1ccncn1)CC2CO` (stereo not given)?
KDM5B inhibitor: inactive

What do the screens show for `O=C(/C=C/c1ccccc1Br)c1ccc(O)cc1`?
KDM5B inhibitor: inactive

How did O=C(NC1CCCCCCC1)c1ccc2ncsc2c1 do in these assays?
KDM5B inhibitor: inactive

What do the screens show for `CC(C)NC(=O)c1nc(-c2cccc(C(F)(F)F)c2)c2cnccn12`?
KDM5B inhibitor: 32µM*

Results for CCCC(=O)Nc1cnc(-c2ccc(C)cc2)nc1 ?
KDM5B inhibitor: inactive

Results for CC(C)(C)CC(=O)N[C@H]1C[C@H]2C(=O)Nc3ccccc3C(=O)N2C1 ?
KDM5B inhibitor: inactive

Results for O=c1c2c(n(CCOc3ccccc3)n1-c1ccccc1)CN(Cc1ccc3c(c1)CCO3)CC2 ?
KDM5B inhibitor: inactive

How did COc1cc(-c2cccs2)cc2c1OCCN(C(=O)c1ccncc1C)C2 do in these assays?
KDM5B inhibitor: inactive

What do the screens show for `Cc1noc(C)c1-c1cc2cc(CNC(C)C)oc2c(NC2CCN(C)CC2)n1`?
KDM5B inhibitor: inactive

Results for CC(=O)N1CC(CO)C2(CCN(C(=O)c3cccc(C#N)c3)CC2)C1 (stereo not given) ?
KDM5B inhibitor: inactive

How did O=C(/C(Cl)=C/NCc1ccccn1)C(F)(F)F do in these assays?
KDM5B inhibitor: inactive

What do the screens show for `CCC(C(=O)NCc1nnc2cc(-c3nc(C4CC4)no3)ccn12)c1ccccc1` (stereo not given)?
KDM5B inhibitor: inactive

How did COC(=O)[C@@H]1Cc2ncn(Cc3ccc(Cl)cc3)c2CN1CCCc1ccccc1 do in these assays?
KDM5B inhibitor: 35µM*

Results for COc1ccc(CC(=O)N[C@@H]2CN(c3ccncn3)C[C@H]2CN(C)C)cc1OC ?
KDM5B inhibitor: inactive

Results for COc1cccc(S(=O)(=O)N2CCC(n3cnnc3-c3ccccc3)CC2)c1 ?
KDM5B inhibitor: inactive

Results for Cc1cccc(NC(=O)C2CC(=O)N(c3n[nH]c4cccc(F)c34)C2)c1C (stereo not given) ?
KDM5B inhibitor: inactive

Results for Cc1noc2ncnc(N3CCCC(C(=O)NC(C)C)C3)c12 (stereo not given) ?
KDM5B inhibitor: inactive

Results for Cn1c(=O)c2c(ncn2Cc2ccc(F)cc2)n(C)c1=O ?
KDM5B inhibitor: inactive

How did C=CCNc1nc(C(=O)OCC(=O)N(C)CC(=O)Nc2ccc(C)cc2)cs1 do in these assays?
KDM5B inhibitor: inactive

Results for O=c1c2ccccc2nc(SCc2nc(-c3ccccc3)no2)n1CCCO ?
KDM5B inhibitor: inactive

Results for C[n+]1cccc(C(=O)N=S(C)C)c1 ?
KDM5B inhibitor: inactive

How did Cc1ccc2c(C(=O)NC3CCN(C)CC3)cc(NC(=O)C3CCC3)cc2n1 do in these assays?
KDM5B inhibitor: 22µM*

Results for O=C(Nc1cc(-c2ccc(Br)cc2)no1)c1ccco1 ?
KDM5B inhibitor: inactive

Results for O=C(c1nccc2ccccc12)N1CCC(N2C(=O)C(O)C23CCCCC3)CC1 (stereo not given) ?
KDM5B inhibitor: inactive

Results for O=C(Nc1ccc(Cl)c(-c2nc3cnccc3o2)c1)c1cc2ccccc2o1 ?
KDM5B inhibitor: inactive

What do the screens show for `CCC1(O)CCCN(C(=O)c2coc(COc3ccc4ccc(OC)cc4c3)n2)C1` (stereo not given)?
KDM5B inhibitor: inactive

Results for Cc1ccc(-c2ccc3nnc(CNC(=O)c4c(F)cccc4F)n3n2)cc1 ?
KDM5B inhibitor: 25µM*

Results for CCN1CCN(C(=O)c2cc3n(n2)CC(c2ccc(Br)cc2)OC3)CC1 (stereo not given) ?
KDM5B inhibitor: inactive

How did O=C(CN1C(=O)CSc2ccccc21)NOCc1ccccc1 do in these assays?
KDM5B inhibitor: inactive

From PubChem BioAssay
